Assay outcomes (PubChem)
TWEAK Fn14 block: inhibitors of TWEAK-Fn14 interaction signaling; AID 1159606; TWEAK-stimulated Fn14 reporter cells, luciferase luminescence, 8 h; 360,000 tested, 2% active; inhibition, % at 10 µM; in the data active = inhibition above about 50%
LGR2 inh: Drosophila LGR2 receptor signaling inhibition; 380,000 tested, 0.35% active; inhibition, % at 9.99 µM; HEK293 LGR2, CRE-luciferase, bursicon-stimulated, 4 h;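 active = drop in luminescence signal, shown as inhibition above about 50% in the replicate tests, limit read from the data, passing the limit was not always enough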;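 also: agonist challenge used bursicon conditioned medium at about half maximal strength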
EWS-Fli block: EWS/Fli transcriptional activity inhibition; A673 NR0B1-luciferase reporter, viability-normalised; inhibition, % at 12.6 µM; 350,000 tested, 0.67% active; AID 651661;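 active = mean inhibition of at least 50% after viability correction, with every replicate also passing that limit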;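 also: firefly luciferase signal divided by Alamar Blue viability fluorescence both relative to DMSO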
TROY signal inh: TROY signaling inhibition; Q293 LMP1-TROYcd NF-kB luciferase reporter, 4 h; AID 1347056; 360,000 tested, 0.98% active; inhibition, % at 10 µM;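 active = compounds whose plate-normalised and pattern-corrected inhibition of the luciferase reporter signal at the single screening dose is 50% or more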
EBV LMP1 NFkB: inhibitors of Epstein-Barr LMP1-induced NF-kappaB reporter. LMP1-induced NF-kappaB luciferase reporter cells, luminescence. inhibition, % at 12.5 µM. 350,000 tested, 0.69% active; in the data active = inhibition above about 41%;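 also: 0% = neutral control wells and 100% = reference inhibitor control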
PAX8 inh HTS: lowers PAX8-driven luciferase in RMG-I cells | RMG-I TPO-luciferase reporter, SteadyGlo, 24 h | inhibition, % at 12.6 µM | 360,000 tested, 1.2% active | AID 652154;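 active = mean replicate inhibition at least 60% with every replicate also reaching 60%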;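 also: luciferase light reporting Pax8 driven TPO promoter activity; plate controls were median of neutral control wells for no effect and mitoxantrone controls for full effect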
Active calls of the source: *. Shown are actives, neighbours in structure and some others; about 3.2% of the full set was active somewhere.

How did CCS(=O)(=O)N1CCC2(CC1)CN(C(=O)NC(C)C)[C@H](CO)c1c2c2ccc(OC)cc2n1C do in these assays?
LGR2 inh: -2; EWS-Fli block: -7; PAX8 inh HTS: 14

Results for CN1C(=O)C2C3c4ccccc4C(c4ccccc43)[C@@H]2C1=O (stereo partly drawn) ?
TWEAK Fn14 block: 3; LGR2 inh: -9; EWS-Fli block: -1; TROY signal inh: 13; EBV LMP1 NFkB: -3; PAX8 inh HTS: 0

What do the screens show for `CCC(=O)N1CCN(c2ccc(NC(=O)c3ccc([N+](=O)[O-])o3)cc2)CC1`?
TWEAK Fn14 block: -1; LGR2 inh: 5; EWS-Fli block: 54*; TROY signal inh: -15; EBV LMP1 NFkB: -1; PAX8 inh HTS: 90*

How did CCOC(=O)N1CCN(Cc2ccc(O)c3ncccc23)CC1 do in these assays?
LGR2 inh: 29; EWS-Fli block: 11; PAX8 inh HTS: 31

What do the screens show for `O=C(NCC[C@@H]1CC[C@H](NC(=O)C2CCCCC2)[C@@H](CO)O1)c1ccc(F)cc1`?
LGR2 inh: 9; EWS-Fli block: 6; PAX8 inh HTS: 2

How did C[C@@H]1CN([C@@H](C)CO)C(=O)c2cc(C#Cc3cccc(F)c3)cnc2O[C@H]1CN(C)C(=O)c1ccccc1F do in these assays?
LGR2 inh: 13; EWS-Fli block: 2

How did Cc1ccc(-n2c(-c3ccc(Cl)cc3)c[n+]3c2CCC3)cc1 do in these assays?
TWEAK Fn14 block: 17; LGR2 inh: 4; EWS-Fli block: 1; TROY signal inh: 6; EBV LMP1 NFkB: 2; PAX8 inh HTS: 44

Results for O=C(COC(=O)C1CC(=O)N(c2ccc3c(c2)OCCO3)C1)NC1CCCc2ccccc21 (stereo not drawn) ?
TWEAK Fn14 block: 56*; TROY signal inh: 41; EBV LMP1 NFkB: 3

What do the screens show for `Cc1noc(C)c1NC(=O)N[C@H]1CC[C@@H](CC(=O)Nc2ccc(-c3ccccc3)cc2)O[C@@H]1CO`?
LGR2 inh: -1; EWS-Fli block: -10; PAX8 inh HTS: -4

What do the screens show for `CCOC(=O)CSc1nc2cccnc2n1-c1ccc(F)cc1`?
TWEAK Fn14 block: 6; TROY signal inh: 61*; EBV LMP1 NFkB: -1; PAX8 inh HTS: 8

Results for COc1ccc(NC(=O)Nc2ccc3c(c2)C(=O)N([C@@H](C)CO)C[C@H](C)[C@H](CN(C)C(=O)Nc2ccccc2)O3)cc1 ?
LGR2 inh: 4; EWS-Fli block: -7

Results for O=C(Nc1cccc(F)c1)N1CCCCN2[C@H](CO)[C@@H](c3ccc(C#Cc4ccccc4)cc3)[C@H]2C1 ?
LGR2 inh: 23; EWS-Fli block: 42; PAX8 inh HTS: 116*

What do the screens show for `CC(=O)COc1ncn(-c2ccccc2)n1`?
TWEAK Fn14 block: 87*; EBV LMP1 NFkB: -2

Results for CCC(C)(C)c1ccc2c(c1)C(=O)c1ccccc1C2=O ?
TWEAK Fn14 block: 61*; LGR2 inh: -39; TROY signal inh: 48; EBV LMP1 NFkB: -15; PAX8 inh HTS: -153

What do the screens show for `Cc1c2cc(O)c(=O)cc-2oc2cc(O)c(O)cc12`?
TWEAK Fn14 block: 86*; LGR2 inh: 21; EWS-Fli block: -10; TROY signal inh: -4; EBV LMP1 NFkB: 2

What do the screens show for `CO[C@@H]1CN(C)C(=O)c2ccc(NS(=O)(=O)c3ccccc3F)cc2OC[C@H](C)NC[C@H]1C`?
LGR2 inh: -27; EWS-Fli block: -4; PAX8 inh HTS: -5

How did CCN1CCN(Cc2ccc(NC(=O)Nc3ccccc3)cc2)CC1 do in these assays?
TWEAK Fn14 block: 60*; TROY signal inh: 53*; EBV LMP1 NFkB: 13

What do the screens show for `CCOC(=O)c1ccc(NC(=O)CN2CCN(C(=O)C3CCCO3)CC2)cc1` (stereo not drawn)?
TWEAK Fn14 block: -6; LGR2 inh: 11; TROY signal inh: 4; EBV LMP1 NFkB: -9; PAX8 inh HTS: -3

Results for CCc1nc(N)nc(N)c1-c1ccc(N(C)Cc2ccccc2)c([N+](=O)[O-])c1 ?
TWEAK Fn14 block: 68*; LGR2 inh: 22; EWS-Fli block: 56*; TROY signal inh: 47; EBV LMP1 NFkB: 33; PAX8 inh HTS: 38

What do the screens show for `O=C(CCNS(=O)(=O)c1cccc2nsnc12)Nc1ccc2c(c1)OCCO2`?
TWEAK Fn14 block: 58*; TROY signal inh: 3; EBV LMP1 NFkB: 16; PAX8 inh HTS: -9

Results for CCn1c([N+](=O)[O-])nc2c1c(=O)[nH]c(=O)n2C ?
TWEAK Fn14 block: 10; LGR2 inh: inconclusive; EWS-Fli block: 9; TROY signal inh: -4; EBV LMP1 NFkB: -7; PAX8 inh HTS: 69*

How did CC(NC(=O)c1ccc(F)cc1)c1ccc2c(c1)CCCC2 (stereo not drawn) do in these assays?
TWEAK Fn14 block: 20; TROY signal inh: 53*; EBV LMP1 NFkB: 1

What do the screens show for `C[C@@H]1CN([C@H](C)CO)C(=O)c2cc(NC(=O)NC3CCCCC3)ccc2O[C@H]1CN(C)Cc1ccccc1`?
LGR2 inh: 15; EWS-Fli block: -3; PAX8 inh HTS: -5

What do the screens show for `Cc1cccc(S(=O)(=O)N2CC[C@@H]3[C@H](CO)Nc4ccc(C#Cc5ccc(F)cc5)cc4[C@@H]32)c1`?
LGR2 inh: 8; EWS-Fli block: 14; PAX8 inh HTS: -2

Results for O=[N+]([O-])c1ccc(O)c(C=Nc2cccc3ccccc23)c1 ?
TWEAK Fn14 block: 39; LGR2 inh: 13; EWS-Fli block: 25; TROY signal inh: 36; EBV LMP1 NFkB: -11; PAX8 inh HTS: 11

What do the screens show for `Cc1noc2ncnc(N3CCCC3)c12`?
TWEAK Fn14 block: 21; LGR2 inh: -6; EWS-Fli block: -11; TROY signal inh: 12; EBV LMP1 NFkB: 3; PAX8 inh HTS: -6

Results for O=C(C[C@H]1C=C[C@@H](NC(=O)CC2CC2)[C@H](CO)O1)NCc1ccc(Cl)cc1 ?
LGR2 inh: -5; EWS-Fli block: 0; PAX8 inh HTS: -1

How did O=C(C[C@H]1CC[C@H]2[C@@H](COC[C@H](O)CN2Cc2nccs2)O1)NCc1ccccc1Cl do in these assays?
LGR2 inh: 0; EWS-Fli block: 0; PAX8 inh HTS: -18

Results for O=C(Nc1cccnc1)c1cc(-c2ccc3c(c2)OCO3)on1 ?
TWEAK Fn14 block: 77*; LGR2 inh: 63*; TROY signal inh: 36; EBV LMP1 NFkB: -9
